TSG101-PTAP inh: blocks PTAP/TSG101 interaction to inhibit HIV-1 budding; Q99816; Fluorescence polarization, FITC-PTAP peptide / Tsg101 binding; Potency, µM (top dose mostly 115 µM), inactives show top-dose activity change, negative = inhibition, usual class: inhibitors; 340,000 tested, under 10 active; active = well fitted inhibition curve with a large enough effect in the main read-out, with a control signal flat, not every such curve was filed as active; inconclusive = small, poorly fitted or top-dose-only effect, or effect the other way, or a change in a side signal; inactive = no such curve, though single readings can be large or run the other way; also: % of control where 0% means no effect
Target sequence (Q99816 whole entry, looked up): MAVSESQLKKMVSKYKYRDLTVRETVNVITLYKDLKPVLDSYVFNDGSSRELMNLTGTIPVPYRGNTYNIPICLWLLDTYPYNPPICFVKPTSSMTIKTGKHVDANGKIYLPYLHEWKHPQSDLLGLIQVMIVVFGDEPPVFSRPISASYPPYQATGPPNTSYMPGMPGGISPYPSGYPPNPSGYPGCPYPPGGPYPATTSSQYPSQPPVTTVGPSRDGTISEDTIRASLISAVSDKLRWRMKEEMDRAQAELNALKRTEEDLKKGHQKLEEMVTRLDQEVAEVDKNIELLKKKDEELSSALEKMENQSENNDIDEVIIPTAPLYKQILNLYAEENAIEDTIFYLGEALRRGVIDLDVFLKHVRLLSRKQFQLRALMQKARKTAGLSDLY
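Fluorescence anisotropy tracks displacement of a FITC-tagged PTAP peptide (50 nM) from the Tsg101 binding domain (10 uM), following a 20 min room-temperature incubation at pH 7.5.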
PINK1 modulator: modulators of PINK1 expression | PINK1 immunofluorescence, high-content cytometry, 24 h | Potency, µM (titrated, usually from 76.6 µM), inactives show at the highest dose activation (PINK1 increase), actives largely listed as activators | 410,000 tested, 0.2% active; active = well fitted activation curve with a large enough effect; inconclusive = small, poorly fitted or top-dose-only effect; cell line not stated here; also: % of control where 0% means no effect; nearly all actives have a fitted effect of over 65% in size
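PINK1 protein level read as immunofluorescence by microplate cytometer in a fixed, stained stable cell line after 24 h exposure to five compound concentrations, with CCCP as control.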
KB-3-1 cytotox: kills parental KB-3-1 adenocarcinoma cells; KB-3-1 viability, CellTiter-Glo ATP luminescence, 72 h; 400,000 tested, 1.4% active; Potency, µM (titrated, usually from 46.1 µM), most hits filed as cytotoxic; also: % is scaled to controls: 0 for no effect and ±100 for the full control effect; nearly all actives have a fitted effect of over 60% in size
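Here the drug-naive KB-3-1 line serves as comparator for MDR sub-line selectivity; cells received compound titrations, 72 h at 37 °C, then CellTiter-Glo readout.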
MCF10A rerep: inducers of DNA re-replication in MCF 10A breast cells | MCF 10A DNA re-replication, Hoechst nuclear intensity, 48 h | Potency, µM (highest dose often 46.1 µM), for the others: top-dose activity, positive = re-replication, most hits filed as activators | 350,000 tested, 2.9% active | AID 624296; also: % of control where 0% means no effect; nearly all actives have a fitted effect of over 50% in size
SW480 rerep: induces DNA re-replication in SW480 colon adenocarcinoma cells. 340,000 tested, 1.8% active. AID 624297. SW480 DNA re-replication, Hoechst DNA content imaging, 48 h. Potency, µM (titrated, usually from 46.1 µM), for inactives: at the highest dose re-replication activation, actives largely listed as activators; also: % of control where 0% means no effect; nearly all actives have a fitted effect of over 55% in size
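DNA re-replication was detected as more nuclei of elevated Hoechst intensity after 48 hr exposure to compound (23 nL pinned per well of 250 cells).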
KB-V1 MDR tox: kills drug-selected multidrug resistant KB-V1 cells; KB-V1 MDR cells viability, CellTiter-Glo, 72 h; Potency, µM (highest dose often 46.1 µM), usual class: cytotoxic; 400,000 tested, 3.4% active; also: % is scaled to controls: 0 for no effect and ±100 for the full control effect; nearly all actives have a fitted effect of over 60% in size
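KB-V1 MDR subline cells in DMEM (phenol-red free, 10% FBS) exposed to compounds in qHTS concentration series for 72 h at 37 degrees C. Viability read by CellTiter-Glo luminescence; concentration-effect curves fitted after normalization and correction.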
* marks the source's active call; other numbers are inactive results; i = inactive; u = inconclusive; x = no result given; ! = a repeat was not active; [ ] = remark or other dose. Compounds with a hit are over-represented: about 6.8% of the library has one in this group of screens. Unless noted, calls follow the shape of the dose curve; as a rule, active = well fitted curve in the direction sought with a large enough effect; inconclusive = small, poorly fitted or top-dose-only effect, or another doubt; inactive = no such curve, though single readings can be large; an effect the other way counts as inactive or inconclusive. Potency is read from the fitted curve at half-maximal effect.

SMILES	TSG101-PTAP inh	PINK1 modulator	KB-3-1 cytotox	MCF10A rerep	SW480 rerep	KB-V1 MDR tox
COCCn1c(CCC(=O)Nc2ccc(C)c(Cl)c2)nc2cccnc21	x	4%	i	x	x	i
CN(C)CCN(C(=O)c1ccc(S(=O)(=O)N2CCCC2)cc1)c1nc2ccc(Br)cc2s1	-6%	-1%	i	8%	-5%	i
CCOC(=O)/C=C/C(=O)N1CCN(C(=O)/C=C/C(=O)OCC)CC1	-6%	10%	i	15µM*	u	i
O=C(NCc1ccncc1)c1cccc(S(=O)(=O)NCc2ccccc2)c1	-5%	-1%	i	-4%	-9%	u
COc1ccc2c(c1)CC(C(=O)NCCCN1CCN(c3ccc(F)cc3)CC1)CO2 (stereo not given)	x	-1%	i	x	x	i
COCC(=O)N/N=C\c1cccc(OC)c1OC/C=C/c1ccccc1	0%	-1%	u	11%	16µM*	i
O=C1CCCC2=C1C(c1ccc(OS(=O)(=O)c3ccc(Cl)cc3)cc1)C1=C(CCCC1=O)O2	-2%	5%[38.3 µM]	u	u	11%	4.6µM*
CCOc1ccc(C(=O)Nc2cc(C)ccn2)cc1	0%	-1%	u	u	-107%	13µM*
COc1ccc(OCc2ccc(-c3nc(C#N)c(NCc4cccnc4)o3)o2)cc1	x	-1%	i	x	x	i
CCCCNC(=O)CSc1nc2ccc(N3CCOCC3)cc2c(=O)n1CCc1ccccc1	-1%	u	i	5%	-3%	0.58µM*
COc1ccc(-c2nnc(SCc3cccc(Cl)c3)o2)cc1	x	0%	i	x	x	i
O=C(Nc1ccc(Cl)cc1)N1CCCN(Cc2ccc(F)cc2)C1	2%	11%[38.3 µM]	u	21µM*	u	u
CCCCOc1cc(C(=O)NCCN(CC)CC)c2ccccc2n1	1%	3%	i	12µM*!	-49%	u
COc1ccc(-c2cc(C(=O)N3CCN(c4ccccc4)CC3)c3ccccc3n2)cc1	1%	3%	u	13µM*	1.8µM*	7.3µM*
COc1cc(CN(C(=S)NCC(=O)O)C2CCCC2)cc(OC)c1OC	2%	0%	i	0%	-13%	i
COCCN(CC(=O)Nc1ccccc1C(F)(F)F)C(=O)/C=C/c1cc(Cl)c2c(c1)OCO2	-1%	2%	i	-3%	-14%	i
Cc1cc(C)nc(N2CCC(C(=O)NCCc3ccc(F)cc3)CC2)n1	-1%	12%	i	0%	-9%	13µM*
CCN(c1cccc(C)c1)S(=O)(=O)c1cnc[nH]1	-4%	3%[38.3 µM]	i	21µM*	1%	i
O=S(=O)(c1ccc(Oc2ccc(Cl)cc2)c(S(=O)(=O)N2CCCCC2)c1)N1CCCCC1	-2%	-1%[38.3 µM]	i	19%	-11%	3.3µM*
O=c1[nH]c2cc(Br)cnc2nc1/C=C(\O)c1ccc(F)cc1	1%	x	i	7.3µM*	18%	i
COc1ccccc1CNC(=O)/C(C#N)=C/c1ccc(OC)c(OC)c1OC	-3%	0%	i	18µM*	-11%	i
COc1ccc(N2CCN(C(=O)Cc3ccc(S(=O)(=O)N4CCOCC4)s3)CC2)cc1	-1%	-1%	i	19%	2%	u
CCC1CN(CC(=O)NCc2ccc3c(c2)OCO3)Cc2ccc(Cl)cc2O1 (stereo not given)	x	1%	x	x	x	x
Cc1ccc(C(=O)N(Cc2cc3cccc(C)c3nc2N2CCC(O)CC2)C2CC2)cc1	x	1%	x	x	x	x
CCOc1ccc(NC(=O)C2CCN(C(=O)N3CC(C)Oc4ccc(Cl)cc43)CC2)cc1 (stereo not given)	x	-1%	i	x	x	i
SMILES	TSG101-PTAP inh	PINK1 modulator	KB-3-1 cytotox	MCF10A rerep	SW480 rerep	KB-V1 MDR tox
CCOc1ccc(CCNC(=O)C2CCC(CNS(=O)(=O)c3ccc(Cl)cc3)CC2)cc1OCC (stereo not given)	x	2%	i	x	x	i
CN(CC1COCCO1)C(=O)c1cnn(-c2nccc(-c3ccccc3C(F)(F)F)n2)c1C1CC1 (stereo not given)	x	0%	x	x	x	x
Oc1cc(Nc2cccnc2)cc2cccnc12	-6%	0%	21µM*	u	u	i
Cc1ccccc1CN1C(=O)c2ccccc2S1(=O)=O	1%	0%	i	23µM*	-7%	i
CCOC(=O)c1cn(-c2ccccc2)nc1-c1ccncc1	-5%	-3%	u	3%	-2%	18µM*
Cn1nc(-c2ccccc2)c(CO)c1Oc1ccc(F)cc1	-2%	2%	i	21µM*	-1%	i
CCCCc1ccc(NC(=O)Nc2cnccn2)cc1	-6%	4%	12µM*	22%	u	u
Cc1oc(-c2ccc(Cl)cc2)nc1CN1CCCC(C(=O)NCc2cccnc2)C1 (stereo not given)	-10%	4%[38.3 µM]	2.6µM*	-2%	-2%	2.3µM*
CCOC(=O)Nc1ccc2c(c1)N(C(=O)N1CCN(C)CC1)c1ccccc1S2	-5%	-4%	i	-177%[0.0737 µM]	-2%	i
Cc1ccc(-c2csc(-c3cc4c([nH]c3=O)CC(c3ccccc3)CC4=O)n2)cc1 (stereo not given)	x	10%	0.82µM*	x	x	u
CN(CC1CCOCC1)C(=O)c1ccc2nc(Cc3cccc(Cl)c3)oc2c1	1%	1%	x	18µM*	10%	x
O=C(/C=C/c1cccc(Cl)c1)c1nc2ccccc2[nH]1	-4%	-3%	u	u	u	i
C=CCc1ccc(OCC(O)CN2CCN(c3ccccc3OC)CC2)c(OC)c1 (stereo not given)	-1%	-1%	i	23%	u	i
Cc1ccc(-c2nn3c(C)nnc3c3ccccc23)cc1S(=O)(=O)NC(C)c1ccccc1 (stereo not given)	2%	6%	u	u	u	i
Cc1ccc(S(=O)(=O)N(C)CCCC(=O)Nc2cccc3ccccc23)cc1	1%	2%	i	u	u	12µM*
CCc1ccc(-n2nc(C)c3c(C(=O)Nc4cc(C)ccc4C)cc(C)nc32)cc1	x	0%	i	x	x	i
Cc1ccc(NC(=O)c2nc(S(=O)(=O)Cc3ccccc3F)ncc2Cl)cc1C	x	4%	u	x	x	u
O=C(O)COc1ccc(C(=O)c2cccs2)c(Cl)c1Cl	x	x	x	2%	-17%	x
CCCc1cc(NCc2ccccn2)n2nc(C)c(-c3ccccc3)c2n1	-1%	19%	u	u	3.3µM*	i
